PMP22 txn = Cell-based coincidence reporter assay to measure PMP22 gene transcription in S16 Pmp22-F2sN cells - Primary screen; 2% of 43,000 active; S16 Pmp22-F2sN Schwann cells, FLuc/NLuc coincidence luminescence, 24 h; Potency, µM (top dose mostly 57.5 µM), actives largely listed as inhibitors; active means clear falling dose curves in both reporters; inconclusive means both reporters move, but less clearly or upward; inactive means either reporter flat; the % is the NLuc reporter signal
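S16 Schwann cells carrying FLuc/NLuc coincidence reporter in the Pmp22 3' UTR treated with compound 24 h at 37C; FLuc then NLuc luminescence read sequentially by dual-luciferase reagents.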
pS6 MEF inh = Acumen qHTS Assay for Inhibitors of the mTORC1 Signaling Pathway in MEF (Tsc2-/-, p53-/-) Cells: Sytravon | Tsc2-/- p53-/- MEF, phospho-rpS6 immunofluorescence/PI, 24 h | Potency, µM (highest dose often 38.3 µM), actives largely listed as inhibitors | 0.78% of 44,000 active | AID 493208, 2011; further: nearly all actives have a fitted effect of over 50% in size
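Cell-based qHTS: Tsc2-/- p53-/- MEF, 24 h cpd, 37 °C; fix/perm, anti-phospho-S6 Alexa-488 + PI; Acumen 488 nm scan; pS6/PI ratio, % positive cells; rapamycin 7.5 nM = inhibition ref; PI count = viability.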
HTT-AS act = Primary qHTS for Identification of Small Molecule Activators of Huntingtin-Antisense Promoter Activity. AID 1508624, 2021. Potency, µM (top dose mostly 57.5 µM), usual class: activators. HEK293 HTT-AS promoter firefly luciferase reporter, 24 h; response scale: percent change from vehicle, -100% = no light. 0.24% of 48,000 active; further: nearly all actives have a fitted effect of over 55% in size
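Firefly luciferase readout (Dual-Glo, 10 min RT) after 24 h, 37 °C compound exposure (final up to 57.5 uM) of HEK293 reporter cells cultured 24 h beforehand; PTC124 at 50 uM final as control inhibitor; activity scaled vehicle 0%, zero RLU -100%.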
HTT promoter inh = Primary qHTS for Identification of Small Molecule Inhibitors of Huntingtin Promoter Activity | HEK293 HTT promoter firefly luciferase reporter, 24 h | Potency, µM (top dose mostly 57.5 µM), usual class: inhibitors | AID 1508623, 2021 | 0.93% of 48,000 active; further: nearly all actives have a fitted effect of over 50% in size
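Firefly luciferase readout (Dual-Glo, 10 min RT) after 24 h, 37 °C compound exposure (final up to 57.5 uM) of HEK293 reporter cells cultured 24 h beforehand; PTC124 at 50 uM final as control inhibitor; activity scaled vehicle 0%, zero RLU -100%.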
S16 viability = Cell viability qHTS assay in S16 Pmp22-F2sN cells. AID 1508642, 2021. S16 Pmp22-F2sN Schwann cells viability, CellTiter-Glo, 24 h. 0.48% of 43,000 active. Potency, µM (highest dose often 57.5 µM), actives largely listed as cytotoxic; further: nearly all actives have a fitted effect of over 65% in size
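S16 Pmp22-F2sN Schwann cells (500-1,000/well) in phenol-red-free DMEM with 10% FBS received 23 nL compound by pin tool for 24 h at 37 °C. Viability was then read as CellTiter-Glo luminescence after 15 min at room temperature.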
NLuc saturating = Biochemical NLuc saturation counterscreen for small molecule modulators of PMP22 gene expression - Nano-Glo assay | Potency, µM (highest dose often 57.5 µM), actives largely listed as inhibitors | shares compounds with PMP22 txn | 4% of 690 active | Secreted NLuc enzyme (filtered S16 cell medium), Nano-Glo luminescence | AID 1508638, 2021
NLuc Km ctr = Biochemical coelenterazine-based NLuc counterscreen for small molecule modulators of PMP22 gene expression - Km assay | shares compounds with PMP22 txn | secreted NLuc enzyme, coelenterazine luminescence, Km conditions | Potency, µM (doses to about 57.5 µM), hits mostly inhibitors | 5% of 690 active
FLuc counter = Biochemical FLuc counterscreen for small molecule modulators of PMP22 gene expression; shares compounds with PMP22 txn; purified P. pyralis FLuc, luminescence, 10 min; Potency, µM (highest dose often 57.5 µM), actives largely listed as inhibitors; 690 tested, under 10 active
Target sequence (P08659 whole entry, looked up): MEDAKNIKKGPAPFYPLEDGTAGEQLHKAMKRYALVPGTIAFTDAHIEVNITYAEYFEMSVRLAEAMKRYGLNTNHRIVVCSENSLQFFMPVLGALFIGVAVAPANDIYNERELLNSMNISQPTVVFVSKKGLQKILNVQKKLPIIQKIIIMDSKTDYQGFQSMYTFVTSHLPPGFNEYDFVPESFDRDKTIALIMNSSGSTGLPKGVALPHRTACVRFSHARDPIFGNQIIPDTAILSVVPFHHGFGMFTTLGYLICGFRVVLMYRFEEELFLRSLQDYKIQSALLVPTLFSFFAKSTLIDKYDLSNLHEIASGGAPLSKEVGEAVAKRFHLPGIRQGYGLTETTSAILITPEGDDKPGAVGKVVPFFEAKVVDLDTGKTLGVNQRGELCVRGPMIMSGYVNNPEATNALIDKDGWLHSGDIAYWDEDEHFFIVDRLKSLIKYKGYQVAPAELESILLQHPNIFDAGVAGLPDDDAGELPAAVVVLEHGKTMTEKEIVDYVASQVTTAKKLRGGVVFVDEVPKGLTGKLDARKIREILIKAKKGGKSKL
S16 viab conf = Cell viability qHTS assay in S16 Pmp22-F2sN cells - Confirmatory screen; shares compounds with PMP22 txn; S16 Schwann cells viability, CellTiter-Glo ATP luminescence, 24 h; Potency, µM (titrated, usually from 57.5 µM), hits mostly cytotoxic; 7% of 690 active
PMP22 txn cnf = Cell-based coincidence reporter assay to measure PMP22 gene transcription in S16 Pmp22-F2sN cells - Confirmatory screen; shares compounds with PMP22 txn; S16 Schwann cells Pmp22-F2sN, dual luciferase, 24 h; Potency, µM (titrated, usually from 57.5 µM), actives largely listed as inhibitors; 22% of 690 active; AID 1508646, 2021; active means clear falling dose curves in both reporters; inconclusive means both reporters move, but less clearly or upward; inactive means either reporter flat; the % is the FLuc reporter signal
PMP22 prot conf = Cell-based HiBiT reporter assay to measure PMP22 protein expression in S16 Pmp22-HiBiT cells - Confirmatory screen; shares compounds with PMP22 txn; S16 Schwann cells Pmp22-HiBiT, luminescence, 48 h; Potency, µM (doses to about 27.9 µM), actives largely listed as inhibitors; 95 tested, under 10 active; AID 1508647, 2021
Target sequence (P25094 whole entry, looked up): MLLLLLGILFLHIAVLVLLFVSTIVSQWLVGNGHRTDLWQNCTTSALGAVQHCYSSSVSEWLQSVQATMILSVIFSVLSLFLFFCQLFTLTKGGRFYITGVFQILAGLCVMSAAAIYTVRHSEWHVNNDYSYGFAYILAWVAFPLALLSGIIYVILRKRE
Of the large screens only hits and unclear results are named; the others gave an inactive call (follow-up assays come after a bar, where shown). Compounds with a hit are over-represented: about 3.6% of the library has one in this group of screens. Unless noted, the call rests on the fitted dose curve; in most records, active means well fitted curve in the direction sought with a large enough effect; inconclusive means small, poorly fitted or top-dose-only effect, or another doubt; inactive means no such curve, though single readings can be large; an effect the other way counts as inactive or inconclusive.

Cc1cc(-c2ccc(S(=O)(=O)Nc3cccc(C(F)(F)F)c3)s2)on1	PMP22 txn inconclusive, HTT promoter inh inconclusive
COC(=O)c1c(-c2ccc(Cl)cc2)noc1N1CCN(c2ccc(F)cc2)CC1	PMP22 txn 3.8µM | NLuc saturating inactive | NLuc Km ctr inactive | FLuc counter inactive | S16 viab conf inconclusive | PMP22 txn cnf 13µM | PMP22 prot conf inactive
COC(=O)c1c(-c2ccc(Cl)cc2)noc1N1CCN(c2ccccc2OC)CC1	PMP22 txn 8.9µM, HTT promoter inh inconclusive, S16 viability inconclusive | NLuc saturating inactive | NLuc Km ctr inactive | FLuc counter inactive | S16 viab conf inactive | PMP22 txn cnf 19µM | PMP22 prot conf inactive
COc1ccc(N2CCN(C(=O)c3c(C)nn(-c4ccc(F)cc4)c3-n3cccc3)CC2)cc1	S16 viability inconclusive
CN(C)CCNC(=O)c1ccc(-n2c(-c3ccccc3)cc3c2CCCC3)cc1	PMP22 txn 20µM, pS6 MEF inh inconclusive | NLuc saturating inactive | NLuc Km ctr inactive | FLuc counter inactive | S16 viab conf inconclusive | PMP22 txn cnf inconclusive
COCCn1c(CNC(=O)c2cc(OC)c(OC)c(OC)c2)nc2cccnc21	none
CCC(C)NC(=O)c1ccc(-n2c(-c3ccccc3)cc3c2CCCC3)cc1 (stereo not drawn)	PMP22 txn inconclusive
CCn1c(-c2ccc(S(=O)(=O)N3CCOCC3)cc2)csc1=Nc1ccc(C)c(Cl)c1	PMP22 txn inconclusive
Cc1cccc(N(C)S(=O)(=O)c2ccc(-c3cc(C)no3)s2)c1	PMP22 txn 7.6µM, HTT promoter inh inconclusive | NLuc saturating inconclusive | NLuc Km ctr inconclusive | FLuc counter inactive | S16 viab conf inactive | PMP22 txn cnf inconclusive
COCCn1c(CNC(=O)c2cc([N+](=O)[O-])ccc2Cl)nc2cccnc21	none
CCCCCOc1ccc(/C=C/C(=O)Nc2sc(C)c(C)c2C(=O)OCC)cc1OC	PMP22 txn 7.1µM | NLuc saturating inactive | NLuc Km ctr inactive | FLuc counter inactive | S16 viab conf inactive | PMP22 txn cnf inactive
COc1cccc(Cn2c(CNC(=O)c3cc([N+](=O)[O-])ccc3Cl)nc3cccnc32)c1	PMP22 txn 13µM | NLuc saturating inactive | NLuc Km ctr inactive | FLuc counter inactive | S16 viab conf inactive | PMP22 txn cnf inactive
COCCCNC(=O)c1ccc(-n2c(-c3ccccc3)cc3c2CCC(C)C3)cc1 (stereo not drawn)	PMP22 txn 18µM, HTT promoter inh inconclusive | NLuc saturating inactive | NLuc Km ctr inactive | FLuc counter inactive | S16 viab conf inconclusive | PMP22 txn cnf 2.7µM | PMP22 prot conf inactive
Cc1[nH]c2ccccc2c1C1(O)C(=O)N(Cc2ccccc2)c2ccc(Cl)cc21 (stereo not drawn)	PMP22 txn 16µM, pS6 MEF inh inconclusive, HTT promoter inh inconclusive | NLuc saturating inactive | NLuc Km ctr inconclusive | FLuc counter inactive | S16 viab conf inconclusive | PMP22 txn cnf inconclusive
COC(=O)c1cc(NC(=O)CCc2c(C)nc3cc(-c4ccccc4)nn3c2C)cc(C(=O)OC)c1	none
COC(=O)c1c(-c2ccc(Cl)cc2)noc1N1CCN(c2cccc(C(F)(F)F)c2)CC1	PMP22 txn 5.4µM, pS6 MEF inh inconclusive, HTT-AS act inconclusive, S16 viability inconclusive | NLuc saturating inactive | NLuc Km ctr inactive | FLuc counter inactive | S16 viab conf inconclusive | PMP22 txn cnf 16µM | PMP22 prot conf inactive
Cc1cccc(-c2c3c(=O)n(C)c(=O)n(C)c3c3c(C)nc4ccccc4n23)c1	PMP22 txn 13µM | NLuc saturating inactive | NLuc Km ctr inactive | FLuc counter inactive | S16 viab conf inactive | PMP22 txn cnf inactive
Cc1cc(C=c2sc3nc4ccccc4n3c2=O)c(C)n1-c1ccccc1	HTT promoter inh inconclusive (no result: PMP22 txn, pS6 MEF inh, S16 viability)
Cc1noc(/C=C/c2ccco2)c1S(=O)(=O)N1CCC(C(=O)Nc2ccc(F)c(Cl)c2)CC1	PMP22 txn 12µM, HTT promoter inh 32µM, S16 viability inconclusive | NLuc saturating inactive | NLuc Km ctr inactive | FLuc counter inactive | S16 viab conf inactive | PMP22 txn cnf inactive
Cc1ccc(CN2C(=O)C(O)(c3c(C)[nH]c4ccccc34)c3ccccc32)cc1 (stereo not drawn)	PMP22 txn 8.2µM, pS6 MEF inh inconclusive | NLuc saturating inconclusive | NLuc Km ctr inconclusive | FLuc counter inactive | S16 viab conf inactive | PMP22 txn cnf 17µM | PMP22 prot conf inactive
Cc1cccc(N2CCN(S(=O)(=O)c3ccc4c(c3)CCCN4C(=O)C3CCC3)CC2)c1C	PMP22 txn 16µM, HTT promoter inh inconclusive | NLuc saturating inactive | NLuc Km ctr inactive | FLuc counter inactive | S16 viab conf inactive | PMP22 txn cnf inconclusive
O=C(CCNS(=O)(=O)c1ccc2c(c1)CCN2C(=O)C1CC1)Nc1ccc(Cl)cc1	PMP22 txn inconclusive, HTT promoter inh inconclusive
